Screens (PubChem)
NTR1 agonist = activates human neurotensin receptor 1; P30989; NTR1-U2OS beta-arrestin-GFP spot imaging, agonist mode; activation, % at 20 µM; 330,000 tested, 0.17% active; AID 493036;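 active means activation at or above 40% of the spot to cytoplasm intensity ratio, with at least 20 cells analyzed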;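 further: 0% = DMSO without peptide and 100% = 100 nM NTR1 peptide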
Target sequence (P30989 whole entry, looked up): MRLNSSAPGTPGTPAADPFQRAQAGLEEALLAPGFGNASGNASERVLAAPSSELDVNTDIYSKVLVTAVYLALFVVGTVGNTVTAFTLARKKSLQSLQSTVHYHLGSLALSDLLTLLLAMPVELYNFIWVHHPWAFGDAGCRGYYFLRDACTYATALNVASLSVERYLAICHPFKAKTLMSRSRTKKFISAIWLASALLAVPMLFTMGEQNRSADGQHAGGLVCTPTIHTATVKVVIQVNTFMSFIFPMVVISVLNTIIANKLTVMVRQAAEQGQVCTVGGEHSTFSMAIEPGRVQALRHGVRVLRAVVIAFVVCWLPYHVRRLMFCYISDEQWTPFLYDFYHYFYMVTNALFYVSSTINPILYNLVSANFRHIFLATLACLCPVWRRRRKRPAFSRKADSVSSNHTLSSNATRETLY
V-ATPase pH = alters yeast V-ATPase proton transport; S. cerevisiae, pHLuorin cytosolic pH fluorescence; response, % at 10 µM; 350,000 tested, 0.37% active; AID 504577; in the data active means response mostly above about 7.3%, no sharp cut-off; inactive means mostly below about 5.4%; further: actives read high
CRFBP-R2 block = blocks CRF-induced signaling of the CRF-BP/CRF-R2 complex; 350,000 tested, 0.59% active; inhibition, % at 11.8 µM; HEK293 CRF-R2/CRF-BP, CRF-induced calcium fluorescence;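 active means inhibition of the ligand-induced calcium signal above about 50% at the single tested concentration, limit read from the data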
CRFBP-R2 agonist = agonists of human CRF-binding protein/CRF-R2 receptor complex | HEK293 CRF-R2/CRF-BP, calcium dye fluorescence (FLIPR); percent of saturating CRF peptide response | 350,000 tested, 0.46% active | activation, % at 13.2 µM;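 active means activation of at least 50%, plus an integration ratio under a set limit after plate pattern correction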;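 further: plate controls were neutral control wells without compound for no effect and CRF at EC100 for full effect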
NTR1 ag confirm = NTR1 (human) agonism, confirmed | activation, % at 20 µM | NTR1-U2OS beta-arrestin-GFP translocation imaging | shares compounds with NTR1 agonist | 480 tested, 38% active;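 active means mean activation at 20 µM of at least 40%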;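 further: 0% = DMSO without peptide and 100% = 100 nM NTR1 peptide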
* hit, by the source's call; · = no result shown. Shown are actives, neighbours in structure and some others; about 1.5% of the full set was active somewhere.

SMILES	NTR1 agonist	V-ATPase pH	CRFBP-R2 block	CRFBP-R2 agonist	NTR1 ag confirm
O=C(NCc1cccc(Cl)c1)c1ccc(S(=O)(=O)N2CCCCC2)cc1	·	-4.7	12.1	-1.5	·
CCCCn1c(=O)[nH]c2nc3cc(NC(C)=O)ccc3nc2c1=O	0.6	-0.8	-6.1	22.1	·
O=[N+]([O-])c1ccc(-c2cnc(SC(c3ccccc3)c3ccccc3)[nH]2)cc1	54.4*	-2.5	11.5	2.2	17.7
CC12CCC(=O)N1C(C(=O)NCc1ccc(Cl)cc1Cl)CS2 (stereo unspecified)	0.7	-0.5	3.3	0.2	·
Cc1cccc2sc(NNC(=O)c3cc(-c4cccs4)nc4ccccc34)nc12	40.4*	-0.4	-2.0	-1.4	-0.6
Cc1cccc(C(=O)Nc2ccnc(-c3cccnc3)n2)c1	0.8	-4.1	-18.8	0.0	·
Cc1ccc(NC2Sc3ccccc3NC2=O)cc1Cl (stereo unspecified)	50.8*	-5.4	-38.0	2.3	8.7
COc1ccc(C(C(=O)NC2CCCC2)N(C(=O)c2snc(C(N)=O)c2N)c2ccccc2OC)cc1OC (stereo unspecified)	60.7*	-0.7	10.3	-1.2	1.8
Cc1ccc(C(=O)/C=C/C(=O)c2ccc(C)cc2)cc1	41.6*	2.9	-59.2	21.7	73.1*
COc1cc(C(=O)/C=C/c2cccnc2)c([N+](=O)[O-])cc1OC	42.2*	-46.1	-8.4	-0.1	47.0*
COC(=O)CN1C(=O)C2(C(C#N)=C(N)Oc3n[nH]c(-c4cccs4)c32)c2ccccc21 (stereo unspecified)	53.4*	-2.3	7.2	0.5	-2.8
CC(C)Oc1ccc(S(=O)(=O)N2CCOCC2)cc1NC(=O)Cc1c(F)cccc1Cl	1.9	-1.5	5.9	0.8	·
O=C(C(=O)N1CCN(c2ccccc2F)CC1)c1cn(CC(=O)N2CCCC2)c2ccccc12	·	-0.5	13.3	-1.6	·
Nc1nc(Nc2ccccc2)nc(NC2CCCCC2)c1[N+](=O)[O-]	86.8*	-0.9	-42.7	-1.9	33.4
C[C@H](NC(=O)c1[nH]cnc1C(=O)Nc1cccc(Cl)c1)c1ccccc1	51.7*	-1.7	3.0	1.2	46.1*
Cc1ccc2[nH]c3c(N4CCN(Cc5ccccc5)CC4)ncnc3c2c1	43.3*	2.4	-22.6	-3.6	22.3
Cc1c(C(=O)N2CCCCC2)c(S(=O)(=O)NCCc2ccc(Cl)cc2)c(C)n1C	-1.0	1.6	-17.3	-0.7	·
Cc1ccc2c(c1)c1c(n2CC(O)CNC2CCCCC2)CCCC1 (stereo unspecified)	42.0*	2.1	-29.9	4.1	52.9*
O=C(NC1CCN(Cc2ccccc2)C1)c1cccc(S(=O)(=O)N2CCOCC2)c1 (stereo unspecified)	0.5	4.0	15.2	-0.6	·
Cc1ccc(S(=O)(=O)N(C)C)cc1NC(=O)c1cc(S(=O)(=O)N2CCCCC2)ccc1N1CCOCC1	2.1	1.0	17.3	-1.1	·
Oc1ccc(Cl)cc1/C=C/c1ccc2cccc(O)c2n1	45.5*	-1.1	3.1	3.1	17.2
Nn1c(COc2ccccc2F)nnc1SCC(=O)NC1CCS(=O)(=O)C1 (stereo unspecified)	-0.2	3.5	4.1	0.0	·
Cc1cccc(NC(=O)COc2coc(CN3CCc4ccccc4C3)cc2=O)c1	10.1	-4.0	-5.4	0.2	·
Cc1ccc(-c2nc(Nc3cccc(O)c3)c3ccccc3n2)cc1	56.9*	-1.0	-35.2	4.4	44.5*
CCC(=O)/C=C1/Sc2ccccc2N1CC	0.5	-3.0	-8.4	-1.7	·
SMILES	NTR1 agonist	V-ATPase pH	CRFBP-R2 block	CRFBP-R2 agonist	NTR1 ag confirm
COc1cccc(-c2nc(NC3CCCC3)c3ccccc3n2)c1O	59.6*	-1.5	-21.4	4.9	7.6
CCCOC(=O)c1cccc(Nc2nc(-c3cccnc3)nc3ccccc23)c1	43.7*	-0.3	-15.7	1.1	43.6*
COc1ccc(Cc2nnc(SC(C)C(=O)Nc3ccc(F)cc3Cl)o2)cc1 (stereo unspecified)	-0.1	-3.5	-3.0	-0.1	·
O=C(CN1CCCCC1)N1CCCc2c1c(=O)oc1ccc(OCc3ccccc3)cc21	3.7	-0.8	-2.8	-1.4	·
O=S(=O)(c1ccc(N2CC=C(c3ccccc3)CC2)nc1)N1CCCC1	49.5*	2.1	-20.7	2.5	1.1
O=C(NCCCN1CCc2ccccc2C1)Nc1ccc(Br)cc1	0.2	-2.1	-34.5	9.6	·
Cc1ccc(C)c(N2CCN(C(=O)C3CCCN(c4ncnc5c4nc4n5CCCCC4)C3)CC2)c1 (stereo unspecified)	20.2	-1.6	-25.3	-0.9	·
OCCNc1nc(Nc2ccccc2Oc2ccccc2)nc(N2CCCC2)n1	46.2*	8.7	-2.0	-1.1	32.2
O=C(O)C1=CC[C@@H](c2ccc(Cl)cc2)N(S(=O)(=O)c2ccc(Cl)cc2)[C@H]1c1ccccc1	40.4*	1.4	12.4	1.1	4.3
CC1(C)CC(=O)C(C(C2=C(O)CC(C)(C)CC2=O)c2ccc(Br)s2)C(=O)C1 (stereo unspecified)	59.3*	5.4	4.2	21.1	44.5*
O=C1NC(=S)N/C1=C\c1ccccc1OCc1ccc(C(=O)O)cc1	0.1	-1.8	-6.0	1.4	·
COc1cc(/C=C(/C(=O)c2cccs2)c2nc3ccccc3[nH]2)cc(OC)c1O	25.1	0.3	-0.1	-0.9	·
Clc1ccc(Nc2ncnc3c2cnn3-c2ccccc2)cc1	6.5	-0.7	-39.2	-0.2	·
COc1ccc(Nc2nc3ccccc3c(=O)[nH]2)cc1	0.0	-1.4	12.4	-3.0	·
COc1ccc(C(CCN2CCCCC2)c2c(OC)cc(OC)c3c(-c4ccccc4)cc(=O)oc23)cc1 (stereo unspecified)	41.5*	0.1	-32.0	59.2*	41.2*
Cc1ccc(-c2nc(Nc3ccc(O)cc3)c3ccccc3n2)cc1	42.4*	2.1	-0.2	-1.4	37.1
O=[N+]([O-])c1ccc(-c2nc(Nc3cccc(O)c3)c3ccccc3n2)cc1	55.7*	5.7	-11.8	-0.3	48.5*
CC1=Nc2ccccc2/C1=C\c1nc(-c2ccccc2)oc1O	3.4	-1.9	-15.2	10.0	·
COc1ccc(-c2cc(-c3cc(C)ccc3O)[nH]n2)cc1	43.5*	0.9	-4.0	0.2	14.4
COc1ccc([C@H]2C[C@H](O)[C@@H](n3cc(-c4ccc(F)cc4)nn3)CN2C(=O)C2CCCCC2)cc1	·	2.9	2.0	1.1	·
O=C1c2cccc3cccc(c23)C(=O)N1CC1CCN(CC(O)COc2ccc3ccccc3c2)CC1 (stereo unspecified)	41.2*	-3.7	0.7	1.6	58.6*
NC(=O)CSc1nnc(-c2cccs2)n1Cc1ccco1	0.5	-1.1	3.0	-1.4	·
C[C@H](CO)NC(=O)c1[nH]cnc1C(=O)Nc1cccc(Cl)c1	·	-0.9	-0.1	2.6	·
Cc1cccc(NC(=O)c2nc[nH]c2C(=O)N[C@@H](CC(C)C)C(=O)OC(C)(C)C)c1	51.9*	0.8	9.4	7.8	24.3
CCN(c1ccc(NC(=O)CN2C(=O)NC3(CCOc4ccccc43)C2=O)cc1)C(C)C (stereo unspecified)	-0.5	3.4	12.7	-0.7	·
